Hits are enriched below; roughly 31% of the tested compounds scored in any of these assays.
CYP2C19 act = activators of human cytochrome P450 2C19 | recombinant CYP2C19, luciferin-H EGE luminescence; active compounds read high; 0 = fully inhibited enzyme, 1 = untreated enzyme | activation factor at 5 µM | 96,000 tested, under 10 active | AID 1025;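 active = activation factor of at least 2 at 5 µM in the primary screen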
CYP2C9 act = activators of human CYP2C9 | activation factor at 5 µM | recombinant CYP2C9, luciferin-H conversion, luminescence; active compounds read high; factor 1 = untreated enzyme, 0 = blocked | P11712 | 1.4% of 96,000 active;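 active = activation factor of 2 or more for CYP2C9 at a 5 µM dose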
Target sequence (P11712 whole entry, looked up): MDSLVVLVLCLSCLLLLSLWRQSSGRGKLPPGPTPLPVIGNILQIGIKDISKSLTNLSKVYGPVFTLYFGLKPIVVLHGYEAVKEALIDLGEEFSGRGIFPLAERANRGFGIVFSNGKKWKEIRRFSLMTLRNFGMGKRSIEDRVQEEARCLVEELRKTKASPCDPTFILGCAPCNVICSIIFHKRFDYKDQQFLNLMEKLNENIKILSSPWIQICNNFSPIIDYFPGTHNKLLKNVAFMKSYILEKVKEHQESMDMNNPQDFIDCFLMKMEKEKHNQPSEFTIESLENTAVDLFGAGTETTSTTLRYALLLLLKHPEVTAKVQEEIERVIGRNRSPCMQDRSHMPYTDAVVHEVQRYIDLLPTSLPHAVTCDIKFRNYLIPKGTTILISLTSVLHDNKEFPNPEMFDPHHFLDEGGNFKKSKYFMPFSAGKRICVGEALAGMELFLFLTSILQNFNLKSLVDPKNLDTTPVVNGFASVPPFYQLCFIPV
CYP2C19 inh = inhibitors of human CYP2C19. P33261. CYP2C19 Supersomes, luciferin-H EGE luminescence, 30 min. inhibition, % at 5 µM. 21% of 96,000 active;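 active = CYP2C19 inhibition above a set limit at 5 µM in the primary screen, cut at about 50% in these data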
PLAP act = human PLAP activation; activation fold at 20 µM; AID 696; 1.2% of 96,000 active; purified PLAP enzyme, luminescent substrate read-out; active compounds read high; in the data active = activation fold above about 2
CYP2C9 inhib = human CYP2C9 inhibition | P11712 | AID 777 | CYP2C9 Supersomes, luciferin-H conversion, luminescence | inhibition, % at 5 µM | 20% of 96,000 active;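 active = blocking of liver enzyme CYP2C9 beyond about 50% at 5 µM, limit read from the data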
Hits are given with their value; 0 = inactive.

SMILES | CYP2C19 act | CYP2C9 act | CYP2C19 inh | PLAP act | CYP2C9 inhib
N#Cc1cc(-c2ccc(Cl)cc2)cnc1Sc1ccc(F)cc1 | 0 | 0 | 0 | 0 | 0
CCOC(=O)c1cccc(NC(=O)CN(c2ccc(OC)cc2)S(=O)(=O)c2c(C)noc2C)c1 | 0 | 0 | 77 | 0 | 94
CCOc1ccc(C)cc1S(=O)(=O)N1CCCCC1 | 0 | 0 | 66 | 0 | 0
Oc1ccccc1-c1nc(NCc2ccco2)c2ccccc2n1 | 0 | 0 | 0 | 0 | 0
O=S(=O)(NC1CCCC1)c1cccc(S(=O)(=O)N2CCC(n3nnc4ccccc43)CC2)c1 | 0 | 0 | 75 | 0 | 72
O=C(Nc1cccc2ccccc12)/C(=C/c1ccc([N+](=O)[O-])cc1)NC(=O)c1ccccc1 | 0 | 0 | 0 | 0 | 0
Cc1cnc(C(=O)Nc2cccc3cccnc23)cn1 | 0 | 0 | 0 | 0 | 0
COc1ccc(-n2nc3c(c2NC(=O)c2c(F)cccc2Cl)CS(=O)C3)cc1 (configuration not stated) | 0 | 0 | 0 | 0 | 0
Cn1cc(C(=O)c2ccc(Cl)cc2Cl)cc1C(=O)N/N=C(\N)COc1ccc(Cl)cc1Cl | 0 | 0 | 0 | 0 | 86.0
CCn1c(=O)c(C(=O)Nc2nc3ccccc3[nH]2)c(O)c2ccccc21 | 0 | 0 | 0 | 0 | 0
CCOc1cccc(C2C(C(=O)c3ccc(C)o3)=C(O)C(=O)N2Cc2ccncc2)c1 (configuration not stated) | 0 | 0 | 0 | 0 | 0
Cc1ccc(-c2noc(CSc3nnc(CCc4ccccc4)n3-c3ccccc3)n2)cc1 | 0 | 0 | 83 | 0 | 76
CCc1c(C)sc(NC(=O)c2cc(-c3ccco3)on2)c1C#N | 0 | 0 | 0 | 0 | 0
COCCn1c(SCC(=O)Nc2sc(C)c(C)c2C#N)nnc1-c1ccc(OC)cc1 | 0 | 0 | 0 | 0 | 54
COCCOC(=O)C1=C(C)NC(=O)N(C(C)=O)C1c1ccc(Cl)cc1 (configuration not stated) | 0 | 0 | 58 | 0 | 66
CC1CCCC(NC(=O)COC(=O)Cc2ccsc2)C1C (configuration not stated) | 0 | 0 | 64 | 0 | 0
CC(=O)Oc1c(S(=O)(=O)c2ccc(C)cc2)c(C)nn1-c1ccccc1 | 0 | 0 | 0 | 0 | 78
CC1(C)N=C(c2cccs2)C(C)(C)N1O | 0 | 0 | 0 | 0 | 0
CCOC(=O)C(C)n1ncn2cccc2c1=O (configuration not stated) | 0 | 0 | 0 | 0 | 0
Cc1ccc(Cn2ccc(NC(=O)c3cc4nc5c(c(C(F)(F)F)n4n3)CCc3ccccc3-5)n2)cc1 | 0 | 0 | 0 | 0 | 71
C=CCOC(=O)c1[nH]c2c(c1C)C(=O)CC(c1cc(OC)c(OC)c(OC)c1)C2 (configuration not stated) | 0 | 0 | 61 | 0 | 87
Cc1ccc2cc(CCNC(=O)c3ccc(Br)o3)c(=O)[nH]c2c1 | 0 | 0 | 54 | 0 | 0
O=[N+]([O-])c1ccc(O)c(-c2nc(-c3ccccc3)c(-c3cccs3)[nH]2)c1 | 0 | 0 | 0 | 0 | 92
CSc1ccc(NC(=O)N2CCN(c3nc4ccccc4s3)CC2)cc1 | 0 | 0 | 0 | 0 | 0
Clc1ccc(OCCn2ccnc2)c(Br)c1 | 0 | 0 | 97 | 0 | 95
SMILES | CYP2C19 act | CYP2C9 act | CYP2C19 inh | PLAP act | CYP2C9 inhib
Cc1cc(C(=O)NC(C)c2ccncc2)no1 (configuration not stated) | 0 | 0 | 0 | 0 | 0
O=C(CNC(=O)c1ccc(Cl)cc1Cl)NCCCn1ccnc1 | 0 | 0 | 69 | 0 | 51
CCn1c(SCC(=O)Nc2ccccc2N2CCCCC2)nc2c1c(=O)n(C)c(=O)n2C | 0 | 0 | 0 | 0 | 79
O=C(CN(c1ccc(F)cc1)S(=O)(=O)c1ccc2c(c1)OCCO2)NCc1ccncc1 | 0 | 0 | 89.8 | 0 | 73.2
O=C(c1ccncc1)c1nccn1-c1ccccn1 | 0 | 0 | 75.2 | 0 | 81.2
CCCCn1nnnc1SCC(=O)N1CCCC1 | 0 | 0 | 0 | 0 | 0
Cc1nc2nc[nH]n2c(=O)c1NC(=O)CC12CC3CC(CC(C3)C1)C2 | 0 | 0 | 0 | 0 | 0
COc1ccc(Cl)cc1CN1CCN(c2nc(C)cc(C)c2C#N)CC1 | 0 | 0 | 92 | 0 | 79
c1ccc2c(c1)ncn2Cc1nnc2sc(-c3ccncc3)nn12 | 0 | 0 | 78.5 | 0 | 0
CCOC(=O)Cn1nnnc1C(CC)N(Cc1cccs1)Cc1cc2ccc(OC)cc2[nH]c1=O (configuration not stated) | 0 | 0 | 96 | 0 | 91
CC(C)C(=O)Nc1nnc(CCN2CCOCC2)s1 | 0 | 0 | 0 | 0 | 0
CCN(C(=O)C1CCCCC1)c1nnc(-c2cccnc2)s1 | 0 | 0 | 0 | 0 | 0
